In the library only some 4.1% were active in any assay of this set; here they are far more common.
NSD2 HMT inh: inhibitors of human histone methyltransferase NSD2 | NSD2 peptide methylation, AlphaScreen, 120 min | inhibition, % at 12.5 µM | actives 0.54% (n = 310,000); in the data active = inhibition above about 50%
HIV Env fusion: inhibitors of HIV Env-mediated cell fusion; HeLa-JRFL Env/CEM21 cell fusion, luciferase; inhibition, % at 12.3 µM; actives 1.1% (n = 360,000); AID 651610;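 active = mean replicate inhibition score of at least 50 and every replicate individually at or above 50; inconclusive = only one of the two criteria met; inactive = mean below 50 and not all replicates reaching 50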;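 note: 0% = plate neutral controls and 100% = maraviroc near 300 nM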
F508del corr: correctors of CFTR F508del function in bronchial epithelial cells | CFBE cells, YFP halide quenching; stimulated with forskolin plus potentiator P3; % fluorescence drop versus neutral controls | actives 0.36% (n = 350,000) | AID 720511 | activity (quench increase), % at 7.58 µM;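 active = mean added fluorescence quench of at least 8% versus neutral control, with both replicates also reaching 8%; inconclusive = only one of the mean or replicate conditions met; inactive = mean below 8% and not both replicates reaching 8%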;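 note: cells transiently co-express mutant CFTR-F508del with the halide-sensitive YFP; corrector assay measuring rescue of mutant channel to the surface after 24 h compound exposure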
Casp6 inh: caspase-6 (human) enzyme inhibition. purified caspase-6, Z-VEID-R110 cleavage fluorescence. inhibition, % at 12.5 µM. actives 0.53% (n = 350,000);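 active = mean inhibition across replicates at least about 35%, with every replicate also reaching that limit, limit read from the data; inconclusive = only one of the two criteria met; inactive = neither criterion met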;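 note: 0% = median of neutral control wells and 100% = no fluorescence left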
ALR inh: human ALR oxidase inhibition via reduced H2O2; purified ALR, DTT oxidation, H2O2 HRP-luminol luminescence; inhibition, % (no concentration beside the values); actives 3.8% (n = 290,000); P55789; AID 485317;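 active = mean replicate inhibition above about 79%, with every replicate also reaching it, limit read from the data; inconclusive = only one of the two criteria met; inactive = mean below limit and not every replicate reaching it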
PglD DTNB: inhibitors of Campylobacter jejuni PglD acetyltransferase. inhibition, % at 12.5 µM. AID 602405. purified PglD enzyme, DTNB colorimetric CoA detection. actives 0.098% (n = 360,000); in the data active = inhibition above about 16%, passing the limit was not always enough; inconclusive = no clear call, values can overlap the other calls
* hit, by the source's call; ? = inconclusive; . = no result given; [ ] = dose if it differs, or a comment.

SMILES	NSD2 HMT inh	HIV Env fusion	F508del corr	Casp6 inh	ALR inh	PglD DTNB
Cc1ccccc1-n1c(C)cc(/C=C2/C(=N)N3C(c4ccccc4)=CSC3=NC2=O)c1C	-3	-2	.	-1	-1	3
CC(C)CC#Cc1ccc2c(c1)O[C@@H](CN(C)Cc1cccc(F)c1)[C@H](C)CN([C@H](C)CO)S2(=O)=O	.	16[16.7 µM]	-3	-1	.	3
Cc1ccc2[nH]c3c(N4CCN(Cc5ccccc5)CC4)ncnc3c2c1	.	97*	.	.	12	-7
C[C@@H]1CN([C@H](C)CO)C(=O)c2cccc(NS(=O)(=O)c3ccc(Cl)cc3)c2O[C@H]1CN(C)C	.	.	-3	2	.	-2
COC(=O)CN1C(c2ccc(Cl)cc2)=Nc2ccc(Cl)cc2C1c1ccccc1 (configuration not stated)	2	80*	.	.	-84	.
O=C(O)C[C@@H]1CC[C@@H](NC(=O)Nc2ccccc2)[C@@H](CO)O1	.	-5[16.7 µM]	5	-8	.	7
CCCC#Cc1cnc2c(c1)C(=O)N([C@@H](C)CO)C[C@H](C)[C@@H](CN(C)C)O2	.	-4[16.7 µM]	0	3	.	-2
CC(C)c1cn(CC[C@@H]2CC[C@H](NC(=O)C3CCOCC3)[C@H](CO)O2)nn1	.	.	1	2	.	.
CCOC(=O)N=Nc1c2ccccc2c2nc3no[nH]c3nc12	.	76*	.	25	.	-1
CC(=O)Nc1ccc(NC(=O)CC(c2ccccc2)c2ccccc2)cc1	0	-21	0	-1	-11	4
CCn1cc(C(=O)NC(=S)Nc2ccccc2[N+](=O)[O-])cn1	3	-18	1	-2	99*	1
O=C(COC(=O)c1cccc(Br)c1)NC1CCCCCCC1	3	58*	-2	1	.	-4
CN(CC(=O)Nc1ccccc1Cl)C(=O)CSc1nc2ccccc2s1	-1	0	.	0	85*	3
C[C@H]1CN([C@@H](C)CO)C(=O)Cc2cc(NC(=O)CCCN(C)C)ccc2O[C@@H]1CN(C)C(=O)NC1CCCCC1	.	.	-3	-1	.	-4
CN1CCn2cnc(C(=O)N3CCN(c4ccccc4)CC3)c2C1=O	.	3	-2	0	.	-4
COc1cc(/C=N\NC(=O)c2ccc(-c3ccccc3)cc2)cc(OC)c1O	1	.	-5	-6	96*	-4
COc1ccc(CCNc2nc(-c3ccc(O)cc3)cs2)cc1OC	5	16	2	0	1	17
COCC(C)n1c(SC(C)C(=O)NC2CCCCC2C)nc2ccccc2c1=O (configuration not stated)	-1	16	1	2	-1	0
C[C@@H]1CN([C@H](C)CO)C(=O)c2cc(NC(=O)C3CCCCC3)ccc2O[C@H]1CN(C)Cc1ccccc1	.	10[16.7 µM]	-3	1	.	1
Fc1cccc(CN2C[C@@H]3N[C@H](C2)C3c2ccc(/C=C/c3ccccc3)cc2)c1 (some centres not stated)	.	.	-8	.	.	.
COc1ccc(N2C(=O)CC(NNc3ncc(Cl)cc3Cl)C2=O)cc1 (configuration not stated)	-7	6	4	0	84*	.
COc1ccc(/C=C/C(=O)NC(=S)NNC(=O)c2ccco2)cc1	1	.	.	.	86*	-3
CCc1ccc(S(=O)(=O)/N=C2\C=C(NS(=O)(=O)c3ccccc3)C(=O)c3ccccc32)cc1	128*	?	0	49*	.	-8
O=C(C1=C[C@@H](c2ccc3c(c2)OCO3)C[C@@H](OCc2ccc(CO)cc2)O1)N1CCCCCCC1	.	6[16.7 µM]	-3	1	.	.
COc1ccc(-n2cnnc2SCc2cnc(-c3ccccc3)s2)cc1	1	-18	.	.	99*	-2
SMILES	NSD2 HMT inh	HIV Env fusion	F508del corr	Casp6 inh	ALR inh	PglD DTNB
COc1cccc(CN2CC3(CCN(Cc4ccccn4)CC3)c3c([nH]c4cc(OC)ccc34)[C@@H]2CO)c1	.	.	-1	-5	.	.
O=C1c2ccccc2[C@@H]2C[C@@H](O)[C@H](Nc3cccc4ccccc34)CCN12	.	8	-2	39*	.	0
COc1ccc(N2CCN(C(=O)CCCC(=O)c3ccccc3)CC2)cc1	.	6	2	-3	47	-1
COC(=O)c1cc(NC(=S)Nc2cc(Cl)cc(Cl)c2)cc(C(=O)OC)c1	2	-3	0	.	1	.
C[C@H]1CN([C@@H](C)CO)C(=O)c2cc(C3=CCCCC3)cnc2O[C@@H]1CN(C)C(=O)C1CCOCC1	.	6[16.7 µM]	-2	0	.	0
CC(=O)N[C@H]1C=C[C@H](CC(=O)NCC2CCCCC2)O[C@@H]1CO	.	2[16.7 µM]	-1	2	.	-1
COc1ccccc1C(=O)N1CCN(C(=O)c2oc3ccc(C)cc3c2C)CC1	-1	66*	-1	4	-10	8
CCCNC(=O)c1[nH]c(C)c(C(C)=O)c1C	-5	-51	.	.	-12	0
O=[N+]([O-])c1ccc2c(c1)N([O-])C1(CCCCC1)[N+]2=O	84*	8	-2	34	.	.
CC(=O)c1ccc(N(C(=O)Cn2nnc(-c3ccccc3)n2)C(C(=O)NC2CCCCC2)c2ccccn2)cc1 (configuration not stated)	-4	-67	.	.	.	6
Cc1nc(Nc2ccccc2)sc1C	1	7	2	1	99*	6
O=C(N/N=C/c1ccc(OC(=O)c2ccccc2)cc1)c1cccnc1	-3	57*	0	-4	-13	-2
O=C(C[C@H]1CC[C@H]2[C@@H](COC[C@@H](O)CN2S(=O)(=O)c2ccc(F)cc2)O1)N1CCc2ccccc2C1	.	.	0	2	.	1
Cc1cc(NC(=O)CSc2cc(C)c3ccccc3n2)no1	-3	-15	2	0	-6	-4
CCCC(=O)Nc1ccc2c(c1)C(=O)N(C)C[C@@H](OC)[C@H](C)CN(C(=O)C1CCCC1)[C@@H](C)CO2	.	-12[16.7 µM]	1	2	.	0
O=C(CNc1cccc(S(=O)(=O)N2CCCCC2)c1)Nc1cccc(F)c1	-2	5	1	0	-1	4
O=C(NNC(=S)NC1CCCCC1)c1ccccc1O	-6	3	0	0	97*	-4
Cc1noc(C)c1NC(=O)Nc1ccc2c(c1)C(=O)N([C@H](C)CO)C[C@@H](C)[C@H](CN(C)C(=O)Nc1ccc(F)cc1)OCCCC[C@H](C)O2	.	.	-1	0	.	.

High-throughput results as filed in PubChem BioAssay.
